Reference: PubChem BioAssay AID588493 (Sanford-Burnham Center for Chemical Genomics, 2011)
Values joined by “and” are separate entries in the source; they are usually repeats but may differ in a detail not shown here. Equal values may be shown once. Out of some 360,000 compounds screened, about 2,100 (0.58%) were called active. This is one part of a sample in which actives are shown more often than they occur. A number with no mark means an inactive call.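 Rule for the calls: active = inhibition at 20 µM, scaled to each plate's controls, above about 33% (limit read from the data); inactive = the rest.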

Target: 26S proteasome non-ATPase regulatory subunit 14 (Homo sapiens) (UniProt O00487)
Sequence (O00487 whole entry, looked up): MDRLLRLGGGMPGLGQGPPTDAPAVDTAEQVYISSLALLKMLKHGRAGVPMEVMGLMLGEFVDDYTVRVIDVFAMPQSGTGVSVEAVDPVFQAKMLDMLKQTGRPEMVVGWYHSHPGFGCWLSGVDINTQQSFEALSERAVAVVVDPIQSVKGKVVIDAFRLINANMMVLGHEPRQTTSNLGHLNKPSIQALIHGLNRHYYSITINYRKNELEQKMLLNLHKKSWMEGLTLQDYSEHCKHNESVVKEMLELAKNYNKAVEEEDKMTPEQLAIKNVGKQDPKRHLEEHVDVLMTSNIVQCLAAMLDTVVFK
Experiment: Rpn11 (PSMD14) deubiquitinase inhibitors, primary screen, biochemical, fluorescence polarization, uHTS (AID 588493)
Conditions: human 26S proteasome, Ub4-pepOG fluorescence polarization; at 20 µM; hits give high values; 20S core pre-blocked with epoxomicin

Row | SMILES | inhibition
1 | COc1ccc(N(CCC(=O)NCCc2ccccc2)S(=O)(=O)c2ccc(C)cc2C)cc1 | 3.7%
2 | CC(C)Oc1ccc(/C=C(\NC(=O)/C=C/c2ccco2)C(=O)NCCc2nc3ccccc3[nH]2)cc1 | 53.9% (active)
3 | COc1ccccc1OCCn1c(SCC(N)=O)nc2ccccc21 | -6.3%
4 | Cc1cc(C)nc(NC2=NCC(=O)N2c2ccc(Cl)cc2)n1 | 4.1%
5 | CCOc1ccc(CN2CCN(Cc3ccc4cc(F)ccc4n3)CC2CCO)cc1 (stereo unspecified) | -0.7%
6 | O=C(OCc1cc(Cl)ccc1OC(F)F)c1cccnc1 | 9.5%
7 | Cc1cc(C)cc(NC(=S)NCCCN2CCOCC2)c1 | 0.3%
8 | CC(=O)Nc1c2c(nn1-c1ccc(C)cc1C)CS(=O)C2 (stereo unspecified) | 1.3%
9 | COC(=O)c1ccc(CNC(=O)c2ccc3oc(C(C)C)nc3c2)cc1 | -13.2%
10 | COc1ccc(C(=O)NCc2ccc(Cl)cc2)cc1S(=O)(=O)N1CCCC1 | -4.5%
11 | CCN1CCCC1CNC(=O)c1cc2c(=O)n(C)c3ccccc3c2n1C (stereo unspecified) | 66.2% (active)
12 | CCC[C@@H]1C[C@@]1(CCC)[C@@H](NC(=O)c1ccccc1)c1ccc(C(=O)OC)cc1 | -3.6%
13 | CCCCC(=O)Nc1nc(C)c(-c2csc(Nc3ccc(Cl)cc3)n2)s1 | 13.9%
14 | O=[N+]([O-])c1ccc(C(S(=O)(=O)Cc2ccccc2)S(=O)(=O)Cc2ccccc2)cc1 | -4%
15 | Cc1c(-c2ccccc2)cn2c1-c1ccc(C)n1CC2 | 44.5% (active)
16 | COc1cc(=O)[nH]c(=O)n1C(=O)Cc1ccccc1 | 2.2%
17 | O=C(O)CCCCOn1ccnc1 | -5.3%
18 | COc1ccc(CNC(=O)C(C)n2nc(C)c3c(C)n(-c4ccccc4)nc3c2=O)c(OC)c1 (stereo unspecified) | 0%
19 | CCOC(=O)C1(CC2CCCCO2)CCN(Cc2nc(-c3cccs3)oc2C)CC1 (stereo unspecified) | 4%
20 | O=C(COCc1cc(-c2ccc3c(c2)OCO3)on1)N1CCN(c2cccc(Cl)c2)CC1 | 6.1%
21 | O=P(c1ccc2c(c1)OCCO2)(N1CCOCC1)N1CCOCC1 | 2.8%

Row | SMILES | inhibition
22 | COc1ccc(Cl)cc1NC(=O)CCS(=O)(=O)c1ccc(Br)cc1 | 80.4% (active)
23 | CC(C)(C)NC(=O)CSc1nnc(NC(=O)CCc2ccccc2)s1 | 2.2%
24 | COc1cc(OC)cc(C(=O)NCCCn2ccnc2)c1 | 0.7%
25 | COc1ccc(NC(=O)c2cn(-c3ccccc3)nc2SC)cc1 | 4.3%
26 | Cc1csc2nc(O)c(C(=O)NCCN3CCOCC3)c(=O)n12 | -3.8%
27 | Cc1ccc(NC(=O)c2c(NC(=O)CCC(=O)O)sc3c2CCCCC3)cc1 | 40.1% (active)
28 | O=C(Nc1ccc(N2CCN(C(=O)C3CC3)CC2)cc1)c1cccs1 | 0.2%
29 | COc1ccc(Cn2c(O)c(/C=C3/C=CC=N3)c(=O)[nH]c2=O)cc1 | 14.5%
30 | O=[N+]([O-])c1ccccc1Nc1ccc(O)cc1 | 0.3%
31 | CC(=O)N1c2ccccc2N(Cc2ccc([N+](=O)[O-])cc2)C(=O)C1(C)C | -1.8%
32 | CCCc1nc(-c2cc3cc(C)ccc3[nH]c2=O)no1 | -0.2%
33 | O=C(c1ccc(OC2CCN(C(=O)c3cccnc3)CC2)cc1)N1CCCCCC1 | -0.5%
34 | COC(=O)c1ccc(C(NC(=O)OCc2ccccc2)/C(F)=C/[C@@H](C)C(=O)O)cc1 (stereo partly specified) | -4.9%
35 | Cc1cc(/C=C2/SC(=O)N(CC(=O)N3CCCC3)C2=O)ccc1N1CCOCC1 | 59.6% (active)
36 | COc1ccc2cc(C(=O)C3CCCN(C(=O)c4sc(C)nc4C)C3)ccc2c1 (stereo unspecified) | 5.8%
37 | COC(=O)C1=C(C)NC(=O)/C1=C/c1ccc(CNS(=O)(=O)c2ccc(C)cc2)o1 | -0.8%
38 | CC1Cc2ccccc2N1S(=O)(=O)c1cccc(C(=O)NCC(c2ccco2)N2CCCC2)c1 (stereo unspecified) | 5.2%
39 | CN(C(=O)c1c(Cl)cnn1C)C12CC3CC(CC(C3)C1)C2 | 0.7%
40 | O=C(Nc1ccc(-c2nnc(-c3ccccc3)o2)cc1)c1ccc(Br)o1 | 56.9% (active)
41 | CCn1cc(C(=O)OCC(=O)Nc2cccc(C)c2)c(=O)c2ccc(C)nc21 | -1.5%
42 | CC(=O)c1sc(N)nc1C | -7.7% and -13.1%

Row | SMILES | inhibition
43 | CCOc1cc(/C=C2\SC(N3CCCC(C)C3)=NC2=O)ccc1O (stereo unspecified) | 62.1% (active)
44 | O=C(NCc1ccccn1)C1CCN(S(=O)(=O)c2ccc(Br)cc2)CC1 | -11.1%
45 | CCOC(=O)c1ccc(-n2c(CCC(=O)O)ccc2-c2ccccc2)cc1 | 1.9%
46 | O=C(Cc1ccc(F)cc1)N1CCN=C1SCc1cccc([N+](=O)[O-])c1 | 3%
47 | O=C1NC(=O)C2C1C(c1ccc([N+](=O)[O-])cc1)=NN2Cc1ccccc1 (stereo unspecified) | 50.8% (active)
48 | COc1ccc(CN2[C@@H](CC(=O)O)c3cc(F)ccc3S2(=O)=O)cc1 | -5.9%
49 | O=C(NCc1ccco1)C1CCCN(S(=O)(=O)c2cnc[nH]2)C1 (stereo unspecified) | -5.5%
50 | Cc1ccc(Nc2ccccc2N)cc1 | 53% (active)
51 | N#CCC(=O)Nc1ccc(C(=O)OCC(=O)Nc2sc3c(c2C#N)CCCC3)cc1 | 39.6%
52 | CN(C)c1ccc(-n2cccc2/C=C2/SC(=Nc3ccc(F)cc3)NC2=O)cc1 | 44% (active)
53 | CC(=O)N1CCN(Cc2cc(=O)oc3cc(C)ccc23)CC1 | 9.9%
54 | O=C(N/N=C\c1cccc(Br)c1)c1ccccc1-n1cccc1 | 23.2%
55 | Cc1nnc(SC(C)C(=O)c2c[nH]c3ccccc23)n1C1CC1 (stereo unspecified) | -0.9%
56 | CCN(CC)C(=O)CSc1nc2ccccc2n1CC(=O)N1CCN(c2ccccc2OC)CC1 | 34.8% (active)
57 | Cc1cc2cc(CNC(=O)c3cccs3)ccc2[nH]1 | 3.4%
58 | Cc1cc(OCCOc2cccc3cccnc23)c(C)cc1Cl | -1.8%
59 | CCOC(=O)n1c(SCC(=O)N(CC)CC)nc2ccccc21 | 4%
60 | N#Cc1ccc(C(=O)Nc2cccc3cccnc23)c(F)c1 | 102% (active)
61 | COc1cc(/C=N/NC(=O)c2cccnc2)ccc1OC(=O)c1cccc(Br)c1 | -13.5%
